# Measured values taken from article PMC7862700, “An all-to-all approach to the identification of sequence-specific readers for epigenetic DNA modifications on cytosine”.
# Assays:
# Experiment in all cases: DAPPL (digital affinity profiling via proximity ligation, sequencing); 10 mM Tris-HCl pH 7.5, 50 mM NaCl, 1 mM DTT, 4% glycerol, room temperature, 30 min; GST-TFs on glutathione beads, 16-mer random dsDNA library, 0.1% formaldehyde crosslink after washing; high values mean tight binding
# Details in all cases: protein: recombinant; tags: N-terminal GST; dsDNA, one strand shown
# FLI1 = molecular target: T1, FLI1 (Homo sapiens, UniProt Q01543 1-452)
# T1 sequence: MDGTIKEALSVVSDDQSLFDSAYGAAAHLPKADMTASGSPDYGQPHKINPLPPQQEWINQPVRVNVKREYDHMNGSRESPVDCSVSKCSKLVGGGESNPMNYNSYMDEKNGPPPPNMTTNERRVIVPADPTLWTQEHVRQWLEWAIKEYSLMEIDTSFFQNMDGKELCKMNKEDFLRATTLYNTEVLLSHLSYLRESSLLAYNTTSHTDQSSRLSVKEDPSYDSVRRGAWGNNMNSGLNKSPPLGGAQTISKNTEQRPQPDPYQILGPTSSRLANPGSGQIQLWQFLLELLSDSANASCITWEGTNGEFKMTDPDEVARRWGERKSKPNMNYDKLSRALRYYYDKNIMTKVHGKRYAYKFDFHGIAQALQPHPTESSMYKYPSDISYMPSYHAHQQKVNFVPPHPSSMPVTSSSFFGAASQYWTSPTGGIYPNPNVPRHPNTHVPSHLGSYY
# Method in brief: (§1)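 Human transcription factors carrying a GST fusion were produced in yeast, bound to glutathione beads, tagged with DNA barcodes and pooled together with a tag-only sample. Each pool was held with 200 nmole of a random double-stranded 16-mer DNA library in Tris/NaCl/DTT/glycerol buffer for 30 min at room temperature, then washed, crosslinked in 0.1% formaldehyde, proximity-ligated with BsaI/T4 ligase (1 h, 37 °C), PCR-amplified and sequenced on an Illumina NextSeq500. Binding signal is the read frequency of each hexamer for a given factor divided by its frequency in the tag-only sample.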
# ELK1 = molecular target: T2, ELK1 (Homo sapiens, UniProt P19419 1-428)
# T2 sequence: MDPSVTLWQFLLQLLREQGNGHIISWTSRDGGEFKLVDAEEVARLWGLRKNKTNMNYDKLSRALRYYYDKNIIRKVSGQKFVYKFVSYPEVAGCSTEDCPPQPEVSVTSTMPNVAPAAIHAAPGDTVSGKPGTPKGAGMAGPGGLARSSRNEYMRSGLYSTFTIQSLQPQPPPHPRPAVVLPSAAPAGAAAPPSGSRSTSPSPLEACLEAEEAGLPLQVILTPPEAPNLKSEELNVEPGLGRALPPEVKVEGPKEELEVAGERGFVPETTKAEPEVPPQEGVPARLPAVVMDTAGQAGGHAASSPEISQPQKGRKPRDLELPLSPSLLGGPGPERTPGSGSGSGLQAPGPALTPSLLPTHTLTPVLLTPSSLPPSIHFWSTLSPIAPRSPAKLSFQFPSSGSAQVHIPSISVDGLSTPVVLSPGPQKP
# Method in brief: as §1
# GABPA = molecular target: T3, GABPA (Homo sapiens, UniProt Q06546 1-454)
# T3 sequence: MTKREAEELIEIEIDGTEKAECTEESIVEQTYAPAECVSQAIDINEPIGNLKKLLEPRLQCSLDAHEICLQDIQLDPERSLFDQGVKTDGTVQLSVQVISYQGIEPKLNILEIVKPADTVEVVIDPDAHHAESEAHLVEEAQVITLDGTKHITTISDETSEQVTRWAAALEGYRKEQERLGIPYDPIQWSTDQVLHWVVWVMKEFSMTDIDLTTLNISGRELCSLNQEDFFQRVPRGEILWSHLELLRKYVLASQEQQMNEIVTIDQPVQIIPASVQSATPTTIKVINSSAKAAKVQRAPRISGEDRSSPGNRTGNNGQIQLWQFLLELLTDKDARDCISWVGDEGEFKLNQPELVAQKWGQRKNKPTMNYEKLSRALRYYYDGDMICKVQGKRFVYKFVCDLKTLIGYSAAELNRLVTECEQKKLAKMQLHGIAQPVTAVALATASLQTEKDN
# Method in brief: as §1
# ERG = molecular target: T4, ERG (Homo sapiens, UniProt P11308 1-479)
# T4 sequence: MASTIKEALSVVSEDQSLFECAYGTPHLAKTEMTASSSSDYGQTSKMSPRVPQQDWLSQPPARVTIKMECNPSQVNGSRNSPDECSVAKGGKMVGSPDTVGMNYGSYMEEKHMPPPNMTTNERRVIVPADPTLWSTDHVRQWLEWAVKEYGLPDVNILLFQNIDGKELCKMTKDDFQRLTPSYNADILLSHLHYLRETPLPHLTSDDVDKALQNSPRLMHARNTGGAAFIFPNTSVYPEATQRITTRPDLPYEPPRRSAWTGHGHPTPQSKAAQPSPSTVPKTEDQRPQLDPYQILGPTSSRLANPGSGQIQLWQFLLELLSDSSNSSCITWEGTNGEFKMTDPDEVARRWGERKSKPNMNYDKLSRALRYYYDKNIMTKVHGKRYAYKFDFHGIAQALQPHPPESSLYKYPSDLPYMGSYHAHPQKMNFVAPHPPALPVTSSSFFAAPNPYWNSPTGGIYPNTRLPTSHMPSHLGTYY
# Method in brief: as §1
# ELF1 = ELF1 (Homo sapiens, UniProt P32519 1-619)
# ELF1, sequence (P32519 whole entry): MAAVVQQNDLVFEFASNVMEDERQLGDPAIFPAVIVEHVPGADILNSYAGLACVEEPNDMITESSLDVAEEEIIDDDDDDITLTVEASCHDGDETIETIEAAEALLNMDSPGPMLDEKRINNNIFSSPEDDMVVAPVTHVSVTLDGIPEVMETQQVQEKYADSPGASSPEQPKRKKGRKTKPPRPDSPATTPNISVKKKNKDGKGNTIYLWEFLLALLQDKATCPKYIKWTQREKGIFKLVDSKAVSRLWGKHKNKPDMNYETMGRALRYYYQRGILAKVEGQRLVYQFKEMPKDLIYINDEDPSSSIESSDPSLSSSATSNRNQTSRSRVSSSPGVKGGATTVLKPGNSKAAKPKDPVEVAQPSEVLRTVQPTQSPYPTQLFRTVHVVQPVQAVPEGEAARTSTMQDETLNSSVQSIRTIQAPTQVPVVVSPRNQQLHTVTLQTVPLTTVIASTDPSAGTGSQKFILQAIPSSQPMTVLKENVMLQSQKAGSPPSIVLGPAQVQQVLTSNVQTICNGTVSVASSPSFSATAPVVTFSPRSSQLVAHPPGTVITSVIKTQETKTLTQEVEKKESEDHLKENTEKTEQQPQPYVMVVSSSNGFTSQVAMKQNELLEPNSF
# Method in brief: as §1
# EHF = molecular target: T5, EHF (Homo sapiens, UniProt Q9NZC4 1-300)
# T5 sequence: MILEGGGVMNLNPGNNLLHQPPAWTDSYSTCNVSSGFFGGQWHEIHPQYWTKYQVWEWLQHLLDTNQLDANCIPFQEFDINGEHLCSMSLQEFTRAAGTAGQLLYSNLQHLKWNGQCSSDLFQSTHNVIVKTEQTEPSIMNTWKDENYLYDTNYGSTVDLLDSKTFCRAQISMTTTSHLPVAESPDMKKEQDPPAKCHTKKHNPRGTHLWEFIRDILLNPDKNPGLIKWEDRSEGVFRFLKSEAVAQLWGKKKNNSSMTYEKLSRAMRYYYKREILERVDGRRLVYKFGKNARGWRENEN
# Method in brief: as §1
# SPI1 = SPI1 (Homo sapiens, UniProt P17947 1-270)
# Method in brief: as §1
# SPIB = SPIB (Homo sapiens, UniProt Q01892 1-262)
# SPIB, sequence (Q01892 whole entry): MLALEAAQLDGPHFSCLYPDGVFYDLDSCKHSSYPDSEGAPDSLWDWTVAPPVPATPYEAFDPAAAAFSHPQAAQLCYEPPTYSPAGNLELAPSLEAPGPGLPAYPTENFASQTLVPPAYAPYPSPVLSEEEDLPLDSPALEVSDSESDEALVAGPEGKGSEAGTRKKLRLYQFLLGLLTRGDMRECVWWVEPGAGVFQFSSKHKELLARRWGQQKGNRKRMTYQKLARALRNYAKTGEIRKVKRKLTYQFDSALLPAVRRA
# Method in brief: as §1
# ELK3 = molecular target: T6, ELK3 (Homo sapiens, UniProt P41970 1-407)
# T6 sequence: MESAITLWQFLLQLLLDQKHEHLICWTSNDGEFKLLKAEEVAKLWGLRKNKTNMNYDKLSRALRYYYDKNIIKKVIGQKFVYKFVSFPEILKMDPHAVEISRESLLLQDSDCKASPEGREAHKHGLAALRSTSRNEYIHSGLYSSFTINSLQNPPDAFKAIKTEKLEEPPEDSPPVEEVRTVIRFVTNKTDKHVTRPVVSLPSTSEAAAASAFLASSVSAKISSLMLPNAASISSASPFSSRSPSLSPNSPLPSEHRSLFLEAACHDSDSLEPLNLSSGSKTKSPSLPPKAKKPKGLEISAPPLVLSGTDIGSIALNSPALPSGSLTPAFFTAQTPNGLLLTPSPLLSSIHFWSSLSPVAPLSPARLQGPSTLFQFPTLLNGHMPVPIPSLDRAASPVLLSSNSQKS
# Method in brief: as §1
Sequence,binding signal (FLI1),binding signal (ELK1),binding signal (GABPA),binding signal (ERG),binding signal (ELF1),binding signal (EHF),binding signal (SPI1),binding signal (SPIB),binding signal (ELK3)
CTGATA,"1.15 fold enrichment (6-mer frequency, TF over GST control)","1.17 fold enrichment (6-mer frequency, TF over GST control)","1.27 fold enrichment (6-mer frequency, TF over GST control)","1.1 fold enrichment (6-mer frequency, TF over GST control)","1.21 fold enrichment (6-mer frequency, TF over GST control)","1.26 fold enrichment (6-mer frequency, TF over GST control)","1.28 fold enrichment (6-mer frequency, TF over GST control)","1.32 fold enrichment (6-mer frequency, TF over GST control)","1.24 fold enrichment (6-mer frequency, TF over GST control)"
TCTCTA,"1.21 fold enrichment (6-mer frequency, TF over GST control)","1.31 fold enrichment (6-mer frequency, TF over GST control)","1.23 fold enrichment (6-mer frequency, TF over GST control)","1.36 fold enrichment (6-mer frequency, TF over GST control)","1.36 fold enrichment (6-mer frequency, TF over GST control)","1.34 fold enrichment (6-mer frequency, TF over GST control)","1.26 fold enrichment (6-mer frequency, TF over GST control)","1.33 fold enrichment (6-mer frequency, TF over GST control)","1.22 fold enrichment (6-mer frequency, TF over GST control)"
TATCGA,"1.36 fold enrichment (6-mer frequency, TF over GST control)","1.28 fold enrichment (6-mer frequency, TF over GST control)","1.32 fold enrichment (6-mer frequency, TF over GST control)","1.36 fold enrichment (6-mer frequency, TF over GST control)","1.36 fold enrichment (6-mer frequency, TF over GST control)","1.35 fold enrichment (6-mer frequency, TF over GST control)","1.34 fold enrichment (6-mer frequency, TF over GST control)","1.25 fold enrichment (6-mer frequency, TF over GST control)","1.34 fold enrichment (6-mer frequency, TF over GST control)"
CTACTA,"1.32 fold enrichment (6-mer frequency, TF over GST control)","1.36 fold enrichment (6-mer frequency, TF over GST control)","1.34 fold enrichment (6-mer frequency, TF over GST control)","1.24 fold enrichment (6-mer frequency, TF over GST control)","1.39 fold enrichment (6-mer frequency, TF over GST control)","1.33 fold enrichment (6-mer frequency, TF over GST control)","1.32 fold enrichment (6-mer frequency, TF over GST control)","1.3 fold enrichment (6-mer frequency, TF over GST control)","1.37 fold enrichment (6-mer frequency, TF over GST control)"
